# According to PubChem BioAssay AID651871 (Sanford-Burnham Center for Chemical Genomics, 2012):
# Tested on: HL-1
# Experiment: protection of cardiomyocytes from stress damage, SAR follow-up, cell-based, panel, H9c2 and HL-1, ATP luminescence, set 2 (AID 651871);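 also: cells exposed to stressor for 2 h before ATP readout; reference of the scale not given here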
# Conditions: H9c2/HL-1 cardiomyocytes, 2-deoxyglucose stress, with 2-deoxyglucose, run 5, at 19.8 µM (top of the series)
smiles,measurement,value
COc1ccc2c(c1OC)C(=O)N1c3ccccc3C(=O)N(Cc3cccc(Cl)c3Cl)C21 (stereo unspecified),activity (protection/inhibition),51.6%
